A selection: hits, their analogues and other compounds. The true share with any hit is near 1.9%.
eIF4E-4G inh = blocks eIF4E binding to eIF4G. inhibition, % at 21.7 µM. TR-FRET eIF4E-eIF4GI(517-606) binding, 2 h. 220,000 compounds, 0.37% hits. P63073+Q04637;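 active = inhibition above about 30%, limit read from the data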;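 also: 0% = full FRET control wells and 100% = background wells lacking eIF4GI fragment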
PABP FP inh = PABP-poly(A) binding inhibition. calls only at 35 µM. PABP-poly(A) RNA binding, fluorescence polarization. 290,000 compounds, 1% hits;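 also: calls also rest on retests at 20 µM and on dose response follow-up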
14-3-3 Bad inh = disrupts binding of bovine 14-3-3 zeta to phospho-Bad peptide. AID 781. TR-FRET 14-3-3zeta/Dy647-pBad peptide displacement, 1 h. 220,000 compounds, 0.71% hits. inhibition, % at 21.7 µM. P63103;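 active = inhibition above about 70%, limit read from the data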;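 also: 0% = full 14-3-3 plus peptide FRET controls and 100% = background without 14-3-3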
PABP1 MLLE inh = blocks PAM2 peptide binding to the PABP1 MLLE domain | P11940 | GST-MLLE / FITC-PAM2 fluorescence polarization | inhibition, % at 20 µM | 360,000 compounds, 0.36% hits; in the data active = inhibition above about 35%, passing the limit was not always enough;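 also: plate controls were DMSO wells with GST-MLLE for no effect and wells lacking GST-MLLE protein for full effect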
eIF4H inh = inhibitors of RNA binding by human eIF4H; Q15056; 290,000 compounds, 0.94% hits; inhibition, % at 35 µM; eIF4H fluorescence polarization binding assay;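 also: calls also rest on retests at 20 µM and on dose response follow-up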
* marks the source's active call; other numbers are inactive results; [ ] = another dose, or the depositor's remark. Unless noted, no rule for the calls is given here.

What do the screens show for `COc1ccc(CN2CCN(S(=O)(=O)c3ccc(NC(C)=O)cc3)CC2)cc1OC`?
eIF4E-4G inh: 7; PABP FP inh: inactive; 14-3-3 Bad inh: 68; PABP1 MLLE inh: 2; eIF4H inh: -8

Results for O=Nc1nc2ncccn2c1-c1ccccc1 ?
PABP1 MLLE inh: -55

How did O=C(O)CSc1nnc(COc2cccc3cccnc23)n1-c1cccc(C(F)(F)F)c1 do in these assays?
eIF4E-4G inh: 68*; PABP FP inh: inactive; 14-3-3 Bad inh: -5; eIF4H inh: -4

How did Cc1ccc(CSCCNS(=O)(=O)c2ccccc2)cc1 do in these assays?
eIF4E-4G inh: 3; PABP FP inh: active; 14-3-3 Bad inh: -18; PABP1 MLLE inh: 8; eIF4H inh: 50*

How did CSC1=NCCN1C(=O)Cc1ccc(F)cc1 do in these assays?
eIF4E-4G inh: 7; PABP FP inh: inactive; 14-3-3 Bad inh: -14; PABP1 MLLE inh: 0; eIF4H inh: -10

What do the screens show for `CCCCC[C@H](O)/C=C/[C@H]1C=CC(=O)[C@@H]1C/C=C\CCCC(=O)O`?
eIF4E-4G inh: 9; PABP FP inh: active; 14-3-3 Bad inh: -8; eIF4H inh: 94

Results for COc1cnc(SCC(=O)O)[nH]c1=O ?
eIF4E-4G inh: 3; PABP FP inh: active; 14-3-3 Bad inh: 5; PABP1 MLLE inh: 22; eIF4H inh: 7

What do the screens show for `CCCCCCC(=O)N(O)C1CC(=O)N(c2ccc(C)cc2)C1=O` (centres undefined)?
eIF4E-4G inh: 2; PABP FP inh: inactive; 14-3-3 Bad inh: -13; PABP1 MLLE inh: 44*; eIF4H inh: -9

Results for Cc1cc(C)cc(CSCC(=O)NN=C2CCCCCC2)c1 ?
eIF4E-4G inh: 2; PABP FP inh: inactive; 14-3-3 Bad inh: -3; PABP1 MLLE inh: -5; eIF4H inh: -1

Results for Cc1ccc(C)c(NC(=O)COC(=O)c2ccc3c(c2)OCO3)c1 ?
eIF4E-4G inh: -5; PABP FP inh: active; 14-3-3 Bad inh: -9; PABP1 MLLE inh: 4; eIF4H inh: 14*

How did CC(OC(=O)Cc1c[nH]c2ccccc12)C(=O)Nc1ccccc1F (centres undefined) do in these assays?
PABP1 MLLE inh: -1

How did CC(=O)c1c(C(C)=O)c(C)n(-c2cccc3cccnc23)c1C do in these assays?
eIF4E-4G inh: 1; PABP FP inh: active; 14-3-3 Bad inh: 4; PABP1 MLLE inh: 24; eIF4H inh: 101

How did O=C1OCc2cccc([N+](=O)[O-])c21 do in these assays?
eIF4E-4G inh: 3; PABP FP inh: inactive; 14-3-3 Bad inh: 3; PABP1 MLLE inh: 6; eIF4H inh: 1

How did COc1ccc(CCn2c(-c3ccc(OC)cc3)nc3c(c(=O)c4ccccc4n3C)c2=O)cc1 do in these assays?
eIF4E-4G inh: -3; PABP FP inh: inactive; 14-3-3 Bad inh: 6; PABP1 MLLE inh: 2; eIF4H inh: 7

What do the screens show for `O=C1CCCC(O)=C1N=Nc1ccc(Cl)c(Cl)c1`?
eIF4E-4G inh: 0; PABP FP inh: inactive; 14-3-3 Bad inh: -6; PABP1 MLLE inh: 12; eIF4H inh: 0

What do the screens show for `N#C/C(=C\c1ccc[nH]1)C(=O)Nc1ccccc1[N+](=O)[O-]`?
PABP FP inh: active; PABP1 MLLE inh: -17; eIF4H inh: 79*

Results for Cc1nc2ccc(NC3=NCCCCC3)cc2s1 ?
eIF4E-4G inh: 5; PABP FP inh: inactive; 14-3-3 Bad inh: 79*; PABP1 MLLE inh: 22; eIF4H inh: 6

How did O=S(=O)(c1cccs1)N1CCN(CC(O)COC2CCCc3ccccc32)CC1 (centres undefined) do in these assays?
eIF4E-4G inh: 0; PABP FP inh: inactive; 14-3-3 Bad inh: 79*; PABP1 MLLE inh: -5; eIF4H inh: 2

What do the screens show for `CN(C)c1ccc(N=c2sc3ccccc3n2C)cc1`?
eIF4E-4G inh: 38*[fluorescence artefact?]; PABP FP inh: inactive; 14-3-3 Bad inh: 28; PABP1 MLLE inh: 6; eIF4H inh: -1

What do the screens show for `O=S(=O)(c1ccccc1)N1CCN(Cc2cccc(Cl)c2)CC1`?
eIF4E-4G inh: -3; PABP FP inh: inactive; 14-3-3 Bad inh: 72*; PABP1 MLLE inh: -6; eIF4H inh: -3

What do the screens show for `CCc1ccc(/C=C2\CN(CC)Cc3c2nc2ccccc2c3C(=O)O)cc1`?
eIF4E-4G inh: -6; PABP FP inh: inconclusive; 14-3-3 Bad inh: 59; PABP1 MLLE inh: 18; eIF4H inh: inconclusive

How did CCC1CCCCN1Cc1ccc(CNS(=O)(=O)c2ccc3c(c2)oc(=O)n3C)o1 (centres undefined) do in these assays?
eIF4E-4G inh: 0; PABP FP inh: active; 14-3-3 Bad inh: 3; PABP1 MLLE inh: -9; eIF4H inh: 55*
